Bioassay records as filed in PubChem.
In the library only some 0.9% were active in any assay of this set; here they are far more common.
E coli growth-1 = E. coli growth inhibition, primary screen, OD600; Escherichia coli growth, 23 h; active compounds read low; OD600 absorbance (concentration not given with the values); 0.21% of 330,000 active;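 active means OD600 absorbance below the run mean of sample wells minus 3.6 SD, in any replicate, cut at about 0.56 in these data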
AddAB inh = growth inhibition of E. coli expressing H. pylori AddAB, primary screen, AddAB inhibitor project, absorbance; 0.29% of 330,000 active; AID 435030, 2010; inhibition, % at 11.9 µM; in the data active means inhibition above about 12%
E coli growth-2 = E. coli V3065 growth inhibition, primary screen, counter-screen for AddAB inhibitor project, absorbance, OD600; 18 h; inhibition, % at 11.9 µM; 0.27% of 330,000 active;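 active means inhibition above the campaign's mean inhibition across all tested compounds plus 3 SD, cut at about 9.9% in these data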;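 further: uninfected addAB+ strain grown without phage in ampicillin broth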
phage Ecoli inh = growth loss of phage-infected E. coli, primary screen, RecBCD inhibitor project, absorbance, with phage, HTS; inhibition, % at 11.9 µM; 0.26% of 360,000 active; AID 651602, 2012; in the data active means inhibition above about 11%
Tat transport = E. coli Tat export inhibitors, primary screen, MC4100, TorA-mCherry reporter, fluorescence, single point; 0.036% of 340,000 active; AID 488895, 2010; inhibition, % at 10 µM;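 active means mean replicate inhibition at least 50% and at least half of replicates individually reaching 50%; inconclusive means only one of the two criteria met; inactive means neither criterion met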;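 further: exported cargo escapes ClpAP degradation while cytoplasmic cargo is degraded and loses fluorescence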
Calb FLC = C. albicans growth inhibition with fluconazole, primary screen, CaCi-2 strain, Alamar Blue fluorescence | C. albicans CaCi-2 (fluconazole-resistant clinical isolate) + fluconazole, 48 h | growth inhibition, % (concentration not given with the values) | 0.57% of 300,000 active;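 active means growth inhibition above about 58% in most replicates, limit read from the data, passing the limit was not always enough; inconclusive means exactly half the replicates above a set limit; inactive means most replicates below a set limit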;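 further: all wells also contain fluconazole at 8 µg/ml as a sub-toxic cotreatment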
AddAB confirm = growth loss of phage-infected E. coli expressing H. pylori AddAB, confirmation, AddAB inhibitor project, absorbance, E. coli V3065, T4 phage, triplicate | AID 488942, 2010 | shares compounds with AddAB inh | inhibition, % at 11.9 µM | 64% of 880 active | OD; T4 phage with gene 2 nonsense mutations;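 active means mean inhibition above a set limit taken from the earlier primary screen, cut at about 13% in these data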;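 further: higher means less bacterial growth since AddAB block lets phage replicate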
RecBCD counter = growth loss of RecBCD+ E. coli with mutant T4 phage, counter-screen for AddAB inhibitor project, absorbance, V66 E. coli. shares compounds with AddAB inh. OD growth. inhibition, % at 11.9 µM. 73% of 880 active;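 active means mean inhibition above the mean of solvent-only control wells plus 3 SD, cut at about 4% in these data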;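 further: optical density read after an 18 h incubation at 37 °C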
bact viab count = bacterial viability inhibition counter-screen, confirmation, counter-screen for AddAB inhibitor project, absorbance | absorbance (AddAB counterscreen) | 35% of 880 active | shares compounds with AddAB inh | inhibition, % at 11.9 µM; in the data active means inhibition above about 25%
Of the large screens only hits and unclear results are named; the others gave an inactive call (follow-up assays come after a bar, where shown).

CC(C)C[C@@]12C(=O)N(c3ccc(Br)cc3)C(=O)N1C(c1ccc(Br)cc1)C1C(=O)N(C(C)(C)C)C(=O)C12 (stereo partly drawn)	none (no result: AddAB inh, E coli growth-2, phage Ecoli inh, Tat transport, Calb FLC)
CC1(C)CC(N2CCCC2)=CC(=[N+]2CCCCC2)C1	none
CSc1ncccc1C(=O)N1CCN(S(=O)(=O)c2cc(C)ccc2C)CC1	none
CO[C@@]12[C@H](COC(N)=O)C3=C(C(=O)C(C)=C(N)C3=O)N1C[C@@H]1N[C@@H]12	AddAB inh 15, E coli growth-2 14 (no result: E coli growth-1, Calb FLC) | AddAB confirm 77 | RecBCD counter 16 | bact viab count 70
COc1ccc2ccccc2c1C=NNC(=O)c1cccc([N+](=O)[O-])c1	none (no result: AddAB inh, E coli growth-2, phage Ecoli inh, Tat transport, Calb FLC)
COc1ccc(CCNC(=O)c2ccc(CN3CCC(Cc4ccccc4)CC3)cc2)cc1OC	AddAB inh 14 | AddAB confirm inactive | RecBCD counter inactive | bact viab count inactive
CN1CCc2c(sc(NC(=O)c3cc4cc([N+](=O)[O-])ccc4s3)c2C(N)=O)C1	Calb FLC 97 (no result: E coli growth-1, AddAB inh, E coli growth-2, phage Ecoli inh, Tat transport)
Cc1ccc(C=NNC(=O)CSCc2ccc(Cl)cc2)cc1	none (no result: AddAB inh, E coli growth-2, phage Ecoli inh, Tat transport, Calb FLC)
CC(C)C(=O)NNC(=O)CN1CCN(c2nc(-c3ccccc3)cs2)CC1	none
O=C(O)c1ccccc1C(=O)Nc1ccc(S(=O)(=O)Nc2nccs2)cc1	E coli growth-2 11 (no result: Calb FLC)
Cc1ccc(C(C)C)c(OCc2ccc(C(=O)NN=Cc3ccc(O)cc3O)cc2)c1	none (no result: AddAB inh, E coli growth-2, phage Ecoli inh, Tat transport, Calb FLC)
COc1ccccc1OCC(=O)NN=C1CCc2ccccc21	none (no result: AddAB inh, E coli growth-2, phage Ecoli inh, Tat transport, Calb FLC)
COc1cccc(C(=O)OCCN2CCOCC2)c1	none
COc1ccc(C(=O)NNC(=O)Cc2ccc(-c3ccccc3)cc2)cc1OC	none
CCOC(=O)C1C2COc3ccccc3C2N2C(=O)c3cc(Cl)ccc3NC(=O)[C@@]12C (stereo partly drawn)	none (no result: AddAB inh, E coli growth-2, phage Ecoli inh, Tat transport, Calb FLC)
COc1ccc(C2CC(=O)C=C(c3ccc(OC)nc3)C2)cc1 (stereo not drawn)	none (no result: AddAB inh, E coli growth-2, phage Ecoli inh, Tat transport, Calb FLC)
O=c1c(Cc2c(F)cccc2Cl)c(O)ccn1CC1CCCO1 (stereo not drawn)	none
COc1ccccc1N1CCN(N=Cc2cc(OC)c(O)c(OC)c2)CC1	none (no result: AddAB inh, E coli growth-2, phage Ecoli inh, Tat transport, Calb FLC)
CN1CCc2cc3c(c4c2[C@H]1[C@H](O)c1ccccc1-4)OCO3	AddAB inh 13, Calb FLC 95 (no result: E coli growth-1) | AddAB confirm 27 | RecBCD counter inactive | bact viab count inactive
CCOc1ccc(NC(=S)N2CCn3c(nc4ccccc43)C2)cc1	AddAB inh 21, E coli growth-2 13, Calb FLC inconclusive (no result: E coli growth-1, phage Ecoli inh, Tat transport) | AddAB confirm 28 | RecBCD counter 19 | bact viab count inactive
CCCC(=O)NC(c1ccc(C)cc1)c1ccc2cccnc2c1O (stereo not drawn)	AddAB inh 24, E coli growth-2 34, Calb FLC 86 (no result: E coli growth-1, phage Ecoli inh) | AddAB confirm 28 | RecBCD counter 26 | bact viab count inactive
Cc1c(Cc2ccccc2)sc(N=Cc2ccc3ccccc3c2)c1C(N)=O	none (no result: AddAB inh, E coli growth-2, phage Ecoli inh, Tat transport, Calb FLC)
CCc1nnc(NS(=O)(=O)c2ccc(N=Cc3c(C)[nH]n(-c4ccc(Cl)cc4)c3=O)cc2)s1	AddAB inh 14 (no result: E coli growth-1) | AddAB confirm inactive | RecBCD counter 7.0 | bact viab count inactive
COc1sc(SC)cc1C=NNC(=O)c1ccncc1	none (no result: AddAB inh, E coli growth-2, phage Ecoli inh, Tat transport, Calb FLC)
CCC(=O)NC(c1ccc(C)cc1)c1cc(Cl)c2cccnc2c1O (stereo not drawn)	AddAB inh 21, E coli growth-2 25 (no result: E coli growth-1, phage Ecoli inh, Calb FLC) | AddAB confirm 16 | RecBCD counter 17 | bact viab count inactive
O=C(NCc1cccnc1)Nc1ccc2c(c1)OCO2	AddAB inh 14 | AddAB confirm inactive | RecBCD counter inactive | bact viab count inactive
CC(C)CC(=O)NC(c1cccs1)c1ccc2cccnc2c1O (stereo not drawn)	AddAB inh 26, E coli growth-2 35, Calb FLC 107 (no result: phage Ecoli inh) | AddAB confirm 26 | RecBCD counter 23 | bact viab count inactive
O=C(CSc1nc2ccccc2o1)Nc1ccc(N2CCOCC2)cc1	AddAB inh 13, E coli growth-2 13 | AddAB confirm 15 | RecBCD counter 9.7 | bact viab count inactive
CC(C)Cc1cc(C(=O)NCCN2CCOCC2)no1	AddAB inh 19 | AddAB confirm inactive | RecBCD counter inactive | bact viab count inactive
COc1ccc(CNC(=O)Cc2ccc(OC)c(S(=O)(=O)N3CCOCC3)c2)cc1	none
O=C(O)CN1C(=O)/C(=C\c2cc(Br)ccc2OCc2ccc(Cl)cc2)SC1=S	none (no result: AddAB inh, E coli growth-2)
CCC(=O)NC(c1cccs1)c1cc([N+](=O)[O-])c2cccnc2c1OC (stereo not drawn)	none (no result: E coli growth-1, AddAB inh, E coli growth-2, Tat transport, Calb FLC)
Cc1cc(C(=O)NN=Cc2cccc([N+](=O)[O-])c2)c(C)n1-c1ccccc1	none (no result: AddAB inh, E coli growth-2, phage Ecoli inh, Tat transport, Calb FLC)
O=C(Cc1ccc(O)cc1)N/N=C/c1cccnc1	Calb FLC 102 (no result: E coli growth-1, AddAB inh, E coli growth-2)
C=CCn1c(Sc2ncc([N+](=O)[O-])s2)n[nH]c1=O	E coli growth-1 0.45, AddAB inh 17 | AddAB confirm 99 | RecBCD counter 12 | bact viab count inactive
O=C(CN1CCCc2ccccc21)N/N=C/c1c(O)ccc2ccccc12	AddAB inh 15, E coli growth-2 11, Calb FLC 85 (no result: E coli growth-1) | AddAB confirm inactive | RecBCD counter 5.3 | bact viab count inactive
CC(=NNC(=O)CCCOc1ccc(Cl)cc1C)c1ccc(C)o1	none (no result: AddAB inh, E coli growth-2, phage Ecoli inh, Tat transport, Calb FLC)
O=C(O)c1cn(-c2ccc(N3CCCC3)c(F)c2)c2c(F)c(F)c(F)cc2c1=O	E coli growth-1 0.46, AddAB inh 22, E coli growth-2 17 | AddAB confirm 21 | RecBCD counter inactive | bact viab count inactive
